Results from PubChem BioAssay.
Values joined by “and” are separate entries in the source; they are usually repeats but may differ in a detail not shown here. Equal values may be shown once. Active and inactive are the calls of the source.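 Rule for the calls, unless noted: active = normalized viability below 100% at a tested concentration; inactive = the rest.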

What was measured:
[1] = polyglutamine-triggered caspase-3 activation inhibitors, cell-based (AID 1583); details: polyglutamine-induced caspase-3 activation, cell assay; stronger effect = higher value;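 tested at 10 µM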
[2] = hESC survival regulators, cell-based (AID 493140; call rule not given here;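 note: cells exposed to compounds for four days before counting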); details: human embryonic stem cell survival screen; stronger effect = higher value
[3] = stimulators of insulin release from INS-1E, primary screen, cell-based, 5 mM glucose, NPC library (AID 1117329;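 active = compound raises insulin release from rat beta cells at 5 mM glucose, no numeric limit stated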); details: rat INS-1E insulin secretion, at 10 µM, stronger effect = higher value
[4] = growth inhibition of GSK3B-pretreated HCT116 cells – cell-based, CellTiter-Glo, 0.2 to 20 µM (AID 1117336;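 active = compounds lowering colon cancer cell viability after pretreatment blocking the GSK3B kinase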); details: HCT116 viability after GSK3B inhibitor, at 20 µM, stronger effect = higher value
[5] = inhibition of endothelial tube formation, primary screen, imaging, VEGF stimulated, CD31 staining, tube area, NPC library (AID 1117340;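 active = compound that reduces growth-factor-driven endothelial tube area in a mixed cell culture, no cutoff stated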); details: VEGF-stimulated ADSC/ECFC co-culture, at 10 µM, stronger effect = higher value
[6] = glucagon-like peptide 1 release enhancers, primary assay, NCI-H716 cell line, NPC library (AID 1117341;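 active = compound raises GLP1 secretion from the human gut endocrine cells, with no numeric limit stated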); details: NCI-H716 cells, at 10 µM, stronger effect = higher value
[7] = HCT116 colon cancer cell growth inhibition, primary screen, CellTiter-Glo luminescence, NPC library (AID 1117342;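 active = compounds that lower survival of HCT116 colon cancer cells in the luminescence readout, no numeric limit stated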); details: at 20 µM (top of the series)
[8] = CellTiter-Glo luminescent readout of SW480 viability loss, NPC library primary (AID 1117343;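 active = compounds that lower viability of the colon cancer cells in the luminescence readout, with no numeric limit stated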); details: CellTiter-Glo luminescence; at 20 µM (top of the series) unless noted
[9] = decreased DLD-1 cellular survival, CellTiter-Glo luminescent readout, NPC compound collection, primary HTS (AID 1117346;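 active = compounds that lower survival of DLD-1 colon cancer cells in the luminescence readout, no cutoff given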); details: DLD-1 viability, CellTiter-Glo luminescence; at 20 µM (top of the series)
[10] = target: 6-phosphogluconate dehydrogenase, decarboxylating (Homo sapiens) (UniProt P52209); test: 6PGD enzyme inhibitors, primary screen, biochemical, human, recombinant enzyme, NADPH absorbance (AID 1159550;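 active = at least 20% inhibition of 6-phosphogluconate dehydrogenase activity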); details: recombinant 6PGD, NADPH absorbance 341 nm; at 10 µM; stronger effect = higher value
6-phosphogluconate dehydrogenase, decarboxylating (Homo sapiens), sequence (P52209 whole entry, looked up): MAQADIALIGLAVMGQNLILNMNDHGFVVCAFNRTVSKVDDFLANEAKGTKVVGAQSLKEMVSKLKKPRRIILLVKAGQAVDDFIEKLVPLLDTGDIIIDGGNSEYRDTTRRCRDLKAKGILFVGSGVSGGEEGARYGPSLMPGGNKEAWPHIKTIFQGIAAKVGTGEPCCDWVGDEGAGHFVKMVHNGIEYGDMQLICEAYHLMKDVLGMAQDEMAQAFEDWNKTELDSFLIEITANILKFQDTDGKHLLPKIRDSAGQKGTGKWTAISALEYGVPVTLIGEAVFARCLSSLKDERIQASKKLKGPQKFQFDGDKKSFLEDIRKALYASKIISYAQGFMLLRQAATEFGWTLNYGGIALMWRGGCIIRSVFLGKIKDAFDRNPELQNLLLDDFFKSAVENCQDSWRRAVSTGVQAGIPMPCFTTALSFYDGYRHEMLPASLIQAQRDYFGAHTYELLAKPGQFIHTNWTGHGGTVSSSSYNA

[11] = modulation of C. elegans fzo-1 (AID 1259413; call rule not given here;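 note: fzo-1 mutant C. elegans worms in liquid wells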); details: C. elegans fzo-1 modulator screen, mean read-out; stronger effect = higher value
[12] = differential killing of epithelial or mesenchymal cells, primary screen, imaging, PC-3E GFP, TEM4-18 mCherry, co-culture (AID 1345086;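 active = compounds killing one labelled cell type while sparing the other, by normalised counts and ratio limits, not self-fluorescent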;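 for all read-outs here: cells exposed to compound for 72 h before imaging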;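 for red/green cell ratio (normalised): normalised mesenchymal count divided by normalised epithelial count so high means epithelial killing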); details: imaging cell counts, at 1 µM; for red/green cell ratio (normalised): actives lie on both sides, counts scaled to control wells, 1 = unselective
[13] = target: NAD(+) hydrolase SARM1 (Homo sapiens) (UniProt Q6SZW1); test: SARM1 TIR NADase inhibitors, cell lysate, NAD-Glo luminescence (AID 1508614;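 active = compound whose remaining NAD level is above about 45 nM, limit read from the data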;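 note: higher remaining NAD means stronger inhibition of SARM1 NADase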); details: SAM-TIR HEK293T lysate NADase, at 1 µM, stronger effect = higher value
NAD(+) hydrolase SARM1 (Homo sapiens), sequence (Q6SZW1 whole entry, looked up, the tested form may be a part): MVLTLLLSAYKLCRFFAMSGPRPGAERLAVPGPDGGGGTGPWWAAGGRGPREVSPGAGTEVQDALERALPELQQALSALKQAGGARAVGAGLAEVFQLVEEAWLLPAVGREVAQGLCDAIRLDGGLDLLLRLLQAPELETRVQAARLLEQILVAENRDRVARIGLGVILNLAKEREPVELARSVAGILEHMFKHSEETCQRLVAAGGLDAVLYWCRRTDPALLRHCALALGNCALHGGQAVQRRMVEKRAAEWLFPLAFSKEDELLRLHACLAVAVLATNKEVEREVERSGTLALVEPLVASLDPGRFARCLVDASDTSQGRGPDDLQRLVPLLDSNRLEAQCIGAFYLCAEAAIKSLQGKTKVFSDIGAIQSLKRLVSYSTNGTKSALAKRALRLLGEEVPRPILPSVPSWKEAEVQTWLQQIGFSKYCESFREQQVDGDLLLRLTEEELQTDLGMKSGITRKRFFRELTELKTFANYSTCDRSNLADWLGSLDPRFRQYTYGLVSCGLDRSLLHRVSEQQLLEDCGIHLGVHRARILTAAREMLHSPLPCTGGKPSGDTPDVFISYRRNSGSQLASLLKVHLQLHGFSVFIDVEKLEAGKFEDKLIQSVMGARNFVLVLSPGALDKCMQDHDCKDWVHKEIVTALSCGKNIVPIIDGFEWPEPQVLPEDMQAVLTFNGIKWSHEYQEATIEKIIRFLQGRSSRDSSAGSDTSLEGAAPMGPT

[14] = target: Mitogen-activated protein kinase 7 (Homo sapiens) (UniProt Q13164); test: ERK5 transactivation activators in reporter cells, primary screen, cell-based, HTS (AID 1508626;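 active = luciferase signal above three times the same-plate solvent-only control wells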;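 note: luciferase driven by Gal4-ERK5 fusion binding five Gal4 sites before minimal TATA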); details: HeLa Gal4-ERK5 transactivation, 18 h, at 5 µM, stronger effect = higher value
Mitogen-activated protein kinase 7 (Homo sapiens), sequence (Q13164 whole entry, looked up, the tested form may be a part): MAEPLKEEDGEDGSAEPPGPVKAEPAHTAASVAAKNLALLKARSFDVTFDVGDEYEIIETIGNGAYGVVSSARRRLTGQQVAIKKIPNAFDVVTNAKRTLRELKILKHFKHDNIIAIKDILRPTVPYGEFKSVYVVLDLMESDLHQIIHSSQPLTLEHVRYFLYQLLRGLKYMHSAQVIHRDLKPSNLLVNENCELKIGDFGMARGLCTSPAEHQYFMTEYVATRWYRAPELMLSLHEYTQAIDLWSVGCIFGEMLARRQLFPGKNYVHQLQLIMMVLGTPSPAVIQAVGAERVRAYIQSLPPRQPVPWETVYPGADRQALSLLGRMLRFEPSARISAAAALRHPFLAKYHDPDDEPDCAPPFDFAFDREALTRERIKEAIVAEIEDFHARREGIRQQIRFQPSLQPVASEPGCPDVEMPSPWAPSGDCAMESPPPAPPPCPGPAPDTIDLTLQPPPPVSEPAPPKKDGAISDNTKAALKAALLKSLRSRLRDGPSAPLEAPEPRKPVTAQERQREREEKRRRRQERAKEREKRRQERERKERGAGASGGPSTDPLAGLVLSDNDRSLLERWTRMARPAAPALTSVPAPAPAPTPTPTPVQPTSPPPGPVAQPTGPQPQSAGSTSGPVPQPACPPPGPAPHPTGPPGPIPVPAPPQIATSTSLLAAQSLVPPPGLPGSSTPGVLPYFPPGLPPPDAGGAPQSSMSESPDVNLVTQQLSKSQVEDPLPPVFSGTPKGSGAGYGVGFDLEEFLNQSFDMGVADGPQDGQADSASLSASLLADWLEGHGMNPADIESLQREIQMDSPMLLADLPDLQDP

[15] = liver-stage malaria parasite growth inhibition, primary screen, cell-based, HepG2, luciferase luminescence, HepG2 viability (AID 624349; in the data active = parasite load remaining mostly below about 12%, no sharp cut-off; inactive = mostly above about 10%;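 note: 100% = mean of DMSO negative control wells on the same plate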); details: P. berghei liver stage in HepG2, luciferase luminescence, concentration not given here; parasite load remaining: stronger effect = lower value; viability: measured here: HepG2 viability without parasites
[16] = sensitizers of A549 cells to miR-34 induction, primary screen, imaging, A549 dox-inducible miR-34, nuclei and caspase counts (AID 1347080;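 active = compounds whose cell count with miR-34 switched on is under 0.7 times the count with it off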); details: A549 miR-34 inducible, Hoechst nuclei count, 48 h
[17] = survival rescue of mitochondrial mutant cells in low glucose, primary screen, MELAS cybrids, Rieske KO mouse fibroblasts, CellTiter-Glo (AID 1508586;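 active = mean z-score across replicates of 1.96 or higher in either the MELAS or the Rieske mutant cell line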;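 note: z relative to plate mean and SD of compound and empty wells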)
[18] = ovarian cancer cell viability with rucaparib, profiling panel, oncology-focused library, rucaparib conditional (AID 1508598); details: patient-derived ovarian cancer cells, CellTiter-Glo viability, 144 h, stronger effect = lower value
[19] = viability rescue of complex I mutant cybrids, primary screen, cell-based, galactose medium, ATP luminescence (AID 1645843;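 active = z-score of at least 1.8 in each of two replicates, scored against plate mean and spread of sample wells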;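 note: positive z means more ATP and so rescue of galactose-driven cybrid death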); details: complex I mutant cybrid cells, 72 h, stronger effect = higher value
[20] = measured here: epithelial PC-3E GFP cell survival
[21] = measured here: mesenchymal TEM4-18 mCherry cell survival

CCn1cc(C(=O)O)c(=O)c2ccc(C)nc21
inactive: survival [2] 18 | insulin secretion stimulation [3] -1.7% | viability decrease [4] 10.1% | tube area decrease [5] 2% | GLP1 secretion stimulation [6] 3.3% | inhibition of viability [7] 10.9% | viability decrease (inhibition) [8] 30.9% | viability decrease (inhibition) [9] -0.43% | inhibition [10] -7.36% | mean signal [11] 268 | red/green cell ratio (normalised) [12] 0.88 | remaining NAD [13] 10 nM | luciferase signal [14] 44 AU
0.97: normalised cell number [12, 21]
1.09: normalised cell number [12, 20]
1.35%: inhibition [1]

CC(C)n1c(/C=C/[C@@H](O)C[C@@H](O)CC(=O)O)c(-c2ccc(F)cc2)c2ccccc21
1610 and 1940: cell count ([16]; measured here: total cells without miR-34 induction)
active: viability decrease [4] 97.8% | tube area decrease [5] 100% | inhibition of viability [7] 88.8% | viability decrease (inhibition) [8] 111% | viability decrease (inhibition) [9] 50.2% | viability ([18]; at 0.000305 µM, OCI-P5x cells, with rucaparib 20 µM, 100% = cells with rucaparib alone) 86.5% | viability ([18]; at 0.000305 µM, OCI-P5x cells, without rucaparib) 89.2% | viability ([18]; at 0.00122 µM, OCI-P5x cells, with rucaparib 20 µM, 100% = cells with rucaparib alone) 89.7% | viability ([18]; at 0.00122 µM, OCI-P5x cells, without rucaparib) 88.8% | viability ([18]; at 0.00488 µM, OCI-C5x cells, with rucaparib 10 µM, 100% = cells with rucaparib alone) 92% | viability ([18]; at 0.00488 µM, OCI-C5x cells, without rucaparib) 96.6% | viability ([18]; at 0.00488 µM, OCI-P5x cells, with rucaparib 20 µM, 100% = cells with rucaparib alone) 82.4% | viability ([18]; at 0.00488 µM, OCI-P5x cells, without rucaparib) 87.2% | viability ([18]; at 0.0195 µM, OCI-C5x cells, with rucaparib 10 µM, 100% = cells with rucaparib alone) 73.9% | viability ([18]; at 0.0195 µM, OCI-C5x cells, without rucaparib) 71.3% | viability ([18]; at 0.0195 µM, OCI-P5x cells, with rucaparib 20 µM, 100% = cells with rucaparib alone) 44.2% | viability ([18]; at 0.0195 µM, OCI-P5x cells, without rucaparib) 53.6% | viability ([18]; at 0.0781 µM, OCI-C5x cells, with rucaparib 10 µM, 100% = cells with rucaparib alone) 50.9% | viability ([18]; at 0.0781 µM, OCI-C5x cells, without rucaparib) 54.7% | viability ([18]; at 0.0781 µM, OCI-P5x cells, with rucaparib 20 µM, 100% = cells with rucaparib alone) 21.8% | viability ([18]; at 0.0781 µM, OCI-P5x cells, without rucaparib) 31% | viability ([18]; at 0.313 µM, OCI-C5x cells, with rucaparib 10 µM, 100% = cells with rucaparib alone) 32.6% | viability ([18]; at 0.313 µM, OCI-C5x cells, without rucaparib) 33.3% | viability ([18]; at 0.313 µM, OCI-P5x cells, with rucaparib 20 µM, 100% = cells with rucaparib alone) 8.26% | viability ([18]; at 0.313 µM, OCI-P5x cells, without rucaparib) 10.2% | viability ([18]; at 1.25 µM, OCI-C5x cells, with rucaparib 10 µM, 100% = cells with rucaparib alone) 20.2% | viability ([18]; at 1.25 µM, OCI-C5x cells, without rucaparib) 22.5% | viability ([18]; at 1.25 µM, OCI-P5x cells, with rucaparib 20 µM, 100% = cells with rucaparib alone) 5.66% | viability ([18]; at 1.25 µM, OCI-P5x cells, without rucaparib) 4.09% | viability ([18]; at 5 µM, OCI-C5x cells, with rucaparib 10 µM, 100% = cells with rucaparib alone) 7.97% | viability ([18]; at 5 µM, OCI-C5x cells, without rucaparib) 7.19% | viability ([18]; at 5 µM, OCI-P5x cells, with rucaparib 20 µM, 100% = cells with rucaparib alone) 5.66% | viability ([18]; at 5 µM, OCI-P5x cells, without rucaparib) 4.42%
0.53: normalised cell number [12, 21]
0.844 and 2.14: fold change ([16]; measured here: relative caspase fold change +Dox/-Dox)
1760 and 2100: cell count ([16]; measured here: total cells with miR-34 induction, stronger effect = lower value)
82.3% and 114%: viability [15]
0.75: normalised cell number [12, 20]
-0.983: z-score ([17]; Rieske KO mouse fibroblast survival, CellTiter-Glo 72 h)
inactive: survival [2] 2.5 | parasite load remaining [15] 164% and 130% | insulin secretion stimulation [3] 3.6% | GLP1 secretion stimulation [6] 1.4% | mean signal [11] 243 | red/green cell ratio (normalised) [12] 0.7 | fold change ([16]; stronger effect = lower value, cell number ratio, induced over uninduced) 1.1 and 1.08 | z-score ([17]; MELAS cybrid survival, CellTiter-Glo 48 h, stronger effect = higher value) -1.26 | viability ([18]; at 0.000305 µM, OCI-C5x cells, with rucaparib 10 µM, 100% = cells with rucaparib alone) 102% | viability ([18]; at 0.000305 µM, OCI-C5x cells, without rucaparib) 102% | viability ([18]; at 0.00122 µM, OCI-C5x cells, with rucaparib 10 µM, 100% = cells with rucaparib alone) 102% | viability ([18]; at 0.00122 µM, OCI-C5x cells, without rucaparib) 109% | remaining NAD [13] 10 nM | z-score [19] -0.215 and -1.78
